Data reported in PubChem BioAssay (EPA / NIEHS).
Several values for one entry are separate records, joined by “and”; a condition that tells them apart may be missing. Identical values can stand only once. More than one record can exist for a structure, and the calls need not agree. Activity calls are given as the source filed them. How the source made its calls: active means hit-call score of the fitted dose curve at least 0.9, where 1 is the maximum; inactive means score below 0.9.

How the values were obtained:
[1] = BSK_hDFCGF_SRB: Viability Assessment in the BioMAP Diversity Plus: hDFCGF Assay (AID 2283061); conditions: primary human foreskin fibroblasts;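 further: cells exposed to compound for 24 h before the read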
How it was run: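 Viability was read as total protein: after 10% TCA fixation, wells were stained with 0.1% sulforhodamine B and read at 560 nm. Primary human foreskin fibroblasts were dosed for 24 h, with bidirectional fitting versus DMSO.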

[2] = read-out: TIMP metallopeptidase inhibitor 1 (TIMP1), TIMP1 (gene 7076); assay: BSK_hDFCGF_TIMP1: BioMAP Diversity Plus: hDFCGF Assay for TIMP metallopeptidase inhibitor 1 (TIMP1) Biomarker Activity (AID 2283062); conditions: primary human foreskin fibroblasts; actives raise or lower the signal
How it was run: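 TIMP-1 measured by ELISA 24 h after chemical dosing of primary human skin fibroblasts, with gain or loss fitted relative to DMSO. Parallel SRB staining (560 nm) monitored overt cytotoxicity.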

[3] = read-out: Monokine induced gamma interferon (MIG), CXCL9 (gene 4283); assay: BSK_hDFCGF_MIG: BioMAP Diversity Plus: hDFCGF Assay for Monokine induced gamma interferon (MIG) Biomarker Activity (AID 2283063); conditions: primary human foreskin fibroblasts; actives raise or lower the signal
How it was run: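 Human primary foreskin fibroblasts in the hDFCGF system, exposed to test chemical for 24 h; MIG measured by ELISA. Bidirectional curve fitting against DMSO negative control as activity baseline.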

[4] = read-out: Vascular cell adhesion molecule 1 (VCAM1), VCAM1 (gene 7412); assay: BSK_hDFCGF_VCAM1: BioMAP Diversity Plus: hDFCGF Assay for Vascular cell adhesion molecule 1 (VCAM1) Biomarker Activity (AID 2283065); conditions: primary human foreskin fibroblasts; actives raise or lower the signal;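 on AC50: VCAM-1 protein level quantified by ELISA after 24 h chemical exposure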
How it was run: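 ELISA readout of VCAM-1 on human dermal fibroblast primary cultures, 24 h after chemical exposure. Gain or loss of signal fitted in both directions against DMSO baseline.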

[5] = read-out: Plasminogen activator inhibitor-1 (PAI1), SERPINE1 (gene 5054); assay: BSK_hDFCGF_PAI1: BioMAP Diversity Plus: hDFCGF Assay for Plasminogen activator inhibitor-1 (PAI1) Biomarker Activity (AID 2283066); conditions: primary human foreskin fibroblasts; actives raise or lower the signal
How it was run: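 Human foreskin fibroblasts in the hDFCGF system were dosed with compound for 24 h; PAI-1 was quantified by ELISA. Bidirectional curve fitting used DMSO as negative control and baseline.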

[6] = read-out: Intercellular Adhesion Molecule 1 (ICAM1), ICAM1 (gene 3383); assay: BSK_KF3CT_ICAM1: BioMAP Diversity Plus: KF3CT Assay for Intercellular Adhesion Molecule 1 (ICAM1) Biomarker Activity (AID 2283067); conditions: primary human keratinocytes with fibroblasts; actives raise or lower the signal
How it was run: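 Cell-surface ICAM-1 was measured by ELISA 24 h after dosing primary human skin keratinocytes co-cultured with fibroblasts. Parallel SRB staining tracked overt cytotoxicity. Gain or loss of signal was fitted relative to DMSO.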

[7] = read-out: Interferon-gamma inducible Protein 10 (IP10), CXCL10 (gene 3627); assay: BSK_KF3CT_IP10: BioMAP Diversity Plus: KF3CT Assay for Interferon-gamma inducible Protein 10 (IP10) Biomarker Activity (AID 2283068); conditions: primary human keratinocytes with fibroblasts; actives raise or lower the signal
How it was run: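 In a primary skin co-culture of keratinocytes and fibroblasts, IP-10 is quantified by ELISA at 24 h after dosing. SRB staining of parallel wells monitors overt toxicity. Curves are fitted both directions against DMSO.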

[8] = BSK_KF3CT_SRB: Viability Assessment in the BioMAP Diversity Plus: KF3CT Assay (AID 2283069); conditions: primary human keratinocytes with fibroblasts;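 further: total protein by sulforhodamine B staining as a cytotoxicity measure; read 24 h after compound addition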
How it was run: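 Human keratinocyte and foreskin fibroblast co-culture exposed to chemical for 24 h. Total protein measured in parallel cultures by 0.1% sulforhodamine B staining after 10% TCA fixation, read at 560 nm; bidirectional fit relative to DMSO.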

[9] = read-out: Interleukin-1 alpha (IL1a), IL1A (gene 3552); assay: BSK_KF3CT_IL1a: BioMAP Diversity Plus: KF3CT Assay for Interleukin-1 alpha (IL1a) Biomarker Activity (AID 2283070); conditions: primary human keratinocytes with fibroblasts; actives raise or lower the signal
How it was run: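 Primary human keratinocyte plus foreskin fibroblast co-culture, dosed and measured at 24 h in 96-well plates. IL-1a level quantified by ELISA; bidirectional fit relative to DMSO.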

[10] = read-out: Matrix Metallopeptidase 1 (MMP1), MMP1 (gene 4312); assay: BSK_hDFCGF_MMP1: BioMAP Diversity Plus: hDFCGF Assay for Matrix Metallopeptidase 1 (MMP1) Biomarker Activity (AID 2283064); conditions: primary human foreskin fibroblasts; actives raise or lower the signal
How it was run: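 Primary human foreskin fibroblasts exposed to chemicals for 24 h; MMP1 measured by ELISA. Cytotoxicity tracked by SRB staining in parallel cultures; bidirectional fit relative to DMSO.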

Measured: AC50

c1cc2ccc3cccc4ccc(c1)c2c34
not listed: [10]
inactive: all other assays above

C=CC(N)=O
not listed: [6] | [8]
inactive: all other assays above

ClC(Cl)=C(c1ccc(Cl)cc1)c1ccc(Cl)cc1
active: [1] 18.2 µM | [2] 30 µM | [3] 27.8 µM | [10] 31.6 µM | [4] 14.1 µM | [5] 16.6 µM | [7] 30.2 µM | [8] 27.9 µM | [9] 27.9 µM

CC1=C2C[C@H]3[C@@H](CC=C4C[C@@H](O)CC[C@@]43C)[C@@H]2CC[C@]12O[C@@H]1C[C@H](C)CN[C@H]1[C@H]2C
not listed: [6] | [8]
inactive: all other assays above

O=S(=O)(O)C(F)(F)C(F)(F)C(F)(F)C(F)(F)F
not listed: [6]
inactive: all other assays above

CCC(=O)O[C@H]1CC[C@H]2[C@@H]3CCC4=CC(=O)CC[C@]4(C)[C@H]3CC[C@]12C
active: [1] 36.1 µM | [2] 33.8 µM | [3] 36.9 µM | [10] 35.9 µM | [4] 31.4 µM | [5] 39.1 µM | [7] 32.1 µM | [9] 32.7 µM

NS(=O)(=O)C(F)(F)C(F)(F)C(F)(F)C(F)(F)C(F)(F)C(F)(F)C(F)(F)C(F)(F)F
active: [1] 26.9 µM and 55 µM and 47.2 µM | [2] 34.4 µM and 53.2 µM and 54.7 µM | [3] 29.4 µM and 9.34 µM and 11 µM | [10] 30.7 µM and 15.3 µM and 17.5 µM | [4] 17.3 µM and 9.88 µM and 7.69 µM | [5] 27.7 µM and 15.4 µM and 21.1 µM | [6] 32 µM and 43.5 µM and 54 µM | [7] 13 µM and 32.4 µM and 37.3 µM | [8] 30.1 µM and 45.6 µM and 21.4 µM | [9] 29.4 µM and 43.8 µM and 44.6 µM

Cc1cccc([N+](=O)[O-])c1
not listed: [10]
inactive: all other assays above

ClC1=C(Cl)[C@]2(Cl)[C@@H]3[C@@H](Cl)[C@H]4O[C@H]4[C@@H]3C1(Cl)C2(Cl)Cl
active: [1] 5.55 µM
not listed: [6]
inactive: all other assays above

CCCCCCCCOC(=O)c1ccccc1C(=O)OCCCCCCCC
inactive: all assays above

O=C(O)C(F)(F)C(F)(F)C(F)(F)C(F)(F)C(F)(F)C(F)(F)C(F)(F)C(F)(F)F
inactive: [1] | [2] | [3] | [10] | [4] | [5] | [6] | [8] | [9]
active: [3] 19 µM | [4] 48.5 µM | [7] 30.2 µM and 54.7 µM and 47.3 µM | [9] 7.86 µM and 30 µM

CCCCCCCCCc1ccc(O)cc1
active: [1] 15.4 µM | [2] 16.9 µM | [3] 14.9 µM | [10] 15.4 µM | [4] 13.3 µM | [5] 15.5 µM | [7] 13.4 µM | [9] 15.6 µM

c1ccc(-c2ccccc2)cc1
inactive: all assays above

COS(=O)(=O)OC
not listed: [6]
inactive: all other assays above

CCCCCCCCCC[N+](C)(C)CCCCCCCCCC
active: [1] 1.81 µM | [2] 2 µM | [3] 2.95 µM | [10] 1.97 µM | [4] 3.39 µM | [5] 1.58 µM | [7] 6.12 µM | [9] 6.82 µM

Clc1ccc(C(c2ccccc2Cl)C(Cl)(Cl)Cl)cc1 (stereo not drawn)
active: [1] 6.8 µM | [2] 9.41 µM | [3] 18.5 µM | [4] 6.32 µM | [5] 5.83 µM | [6] 22.8 µM | [7] 10 µM | [8] 21.1 µM | [9] 18.4 µM

CC(C)C(=O)OCC(C)(C)C(OC(=O)C(C)C)C(C)C (stereo not drawn)
not listed: [6]
inactive: all other assays above

O=S(=O)(O)C(F)(F)C(F)(F)C(F)(F)C(F)(F)C(F)(F)C(F)(F)F
not listed: [6] | [8]
inactive: all other assays above

Sc1ccccc1
not listed: [6]
inactive: all other assays above

Oc1ccc(Cl)cc1Cl
not listed: [10]
inactive: all other assays above

Clc1ccc(Cl)cc1
not listed: [6]
inactive: all other assays above

Cc1ccccc1CO[C@@H]1C[C@@]2(C(C)C)CC[C@]1(C)O2
not listed: [6] | [8]
inactive: all other assays above

CCNc1nc(NC(C)C)nc(SC)n1
not listed: [6] | [8]
inactive: all other assays above

CCC(C)c1cc([N+](=O)[O-])cc([N+](=O)[O-])c1O (stereo not drawn)
active: [1] 7.45 µM | [5] 12 µM | [7] 3.97 µM
not listed: [6] | [8]
inactive: all other assays above

Oc1c(Cl)c(Cl)c(Cl)c(Cl)c1Cl
inactive: [2] | [9]
active: [1] 7.08 µM and 12.4 µM | [2] 13.7 µM | [3] 4.29 µM | [4] 10.2 µM and 4.61 µM | [5] 10.2 µM and 9.72 µM | [6] 10.2 µM and 16.6 µM | [7] 12.9 µM and 20 µM | [9] 20 µM

Cc1cc(O)ccc1Cl
inactive: all assays above

CCCN(CCC)N=O
not listed: [10]
inactive: all other assays above

CC(c1ccc(O)cc1)(c1ccc(O)cc1)c1ccc(O)cc1
active: [1] 29.2 µM | [3] 23.8 µM | [10] 39.2 µM | [4] 8.14 µM | [5] 20.5 µM | [7] 22.3 µM
inactive: [2] | [9]

Nn1cnnc1
not listed: [10]
inactive: all other assays above

CN(C)c1nc(=O)n(C2CCCCC2)c(=O)n1C
not listed: [6] | [8]
inactive: all other assays above
